Assay results: PubChem BioAssay (NCI)
The panel holds about 79,000 compounds, 15% with a hit somewhere; the sample as a whole holds those more often. Unmarked numbers belong to inactive results. Activity calls are given as the source filed them. Cut-off read from the data, not from the text of the source: active = growth inhibition above about 70%; inactive = the rest. Where a SMILES comes first, the peptide text is derived from it. The star is where a group is joined. Boc = CC(C)(C)OC(=O)*

Columns and labels:
[1] = NCI Yeast Anticancer Drug Screen. Data for the rad50 strain (AID 155);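 note: 0% = growth of vehicle-only cultures of the same strain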; conditions: S. cerevisiae rad50 strain growth inhibition; at 50.0 µM; hits give high values
In short: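 Genetically altered yeast (DNA repair pathway); compound treatment; growth inhibition vs vehicle ctrl.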

[2] = NCI Yeast Anticancer Drug Screen. Data for the mec2-1 strain (AID 157); conditions: S. cerevisiae mec2-1 strain, at 50.0 µM, hits give high values
In short: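 Mutant yeast (mec2-1) grown with compound; growth inhibition relative to vehicle control reported.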

[3] = NCI Yeast Anticancer Drug Screen. Data for the sgs1 mgt1 strain (AID 161);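 note: 0% = growth of cultures given vehicle only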; conditions: S. cerevisiae sgs1 mgt1 strain, at 50.0 µM, hits give high values
In short: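 This yeast growth screen uses a strain with defined DNA-repair lesions; compound-treated growth is compared with vehicle-treated growth.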

[4] = NCI Yeast Anticancer Drug Screen. Data for the cln2 rad14 strain (AID 165);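 note: 0% = growth equal to vehicle treated cultures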; conditions: S. cerevisiae cln2 rad14 strain, at 50.0 µM, hits give high values
In short: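 Readout is yeast growth inhibition versus vehicle-treated controls, using a strain with cln2 and rad14 alterations exposed to compound.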

[5] = NCI Yeast Anticancer Drug Screen. Data for the bub3 strain (AID 167); conditions: S. cerevisiae bub3 mutant strain, at 50.0 µM, hits give high values
In short: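 Yeast carrying a defined mutation is treated with each compound, and growth is compared with that of vehicle-exposed cells to give inhibition.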

[6] = NCI Yeast Anticancer Drug Screen. Data for the mlh1 rad18 strain (AID 175); conditions: S. cerevisiae mlh1 rad18 strain growth inhibition; at 50.0 µM; hits give high values
In short: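 Genetically defined yeast (DNA repair-deficient) exposed to compounds; growth inhibition determined relative to vehicle.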

SMILES	growth inhibition [1]	growth inhibition [2]	growth inhibition [3]	growth inhibition [4]	growth inhibition [5] [%]	growth inhibition [6]
C/C(=N/NS(=O)(=O)c1ccc(C)cc1)C(=NO)/C(C)=N\NS(=O)(=O)c1ccc(C)cc1	55.6%	70.2% (active)	45.4%	86.2% (active)	49.9	60.5%
CCSc1cc2c(cc1O)CC[C@@H]1[C@@H]2CC[C@]2(C)[C@@H](O)CC[C@@H]12	-6.6%	-18.1%	-6.95%	-7.5%	22.4	-27.6%
CC(=O)c1ccc2c(c1)-c1ccc(C(C)=O)cc1-2	-11.9%	-0.7%	-14.4%	-11%	-10.8	-7.6%
c1ccc2oc(-c3ccc4c(c3)OCO4)nc2c1	14.8%	42.8%	11.6%	4.5%	-2.75	-0.2%
O=C1CCCNC(=O)CCCN1	15%	-9.55%	-5.45%	-40.5%	-14.3	-5.9%
CC1(C)OC(=O)c2ccccc21	30.1%	3%	-5.05%	-14.8%	1.35	2.2%
O=[N+]([O-])c1ccc(N/N=C/CCCCl)c([N+](=O)[O-])c1	6.6%	-17.3%	13.2%	12.4%	11.1	9.05%
NC1=C(O)C(=O)C(c2ccc(C3OC(N)=C(O)C3=O)cc2)O1 (stereo unspecified)	-8.15%	-17.6%	-18.6%	-0.3%	-27.6	-3.5%
COc1ccc(/C=C2/SC(=Nc3ccccc3)N(NC(=O)Cc3ccccc3)C2=O)c(OC)c1	-17.9%	-19.3%	7.45%	-12.8%	-1.85	1.9%
COc1ccc(C#CC(O)C(F)(F)F)cc1 (stereo unspecified)	-7.9%	-20.4%	-8.35%	-18.4%	-46	-11.5%
Nc1ccc(S(=O)(=O)NC2C(O)OC(CO)C(O)C2O)cc1 (stereo unspecified)	15.6%	-16.2%	6.65%	-21.6%	9.7	28.4%
Clc1ccc(CCn2cncn2)cc1	-15.6%	-11.9%	-44.9%	-11.7%	-22.6	-18.8%
CC(=O)Nc1ccccc1/C=C\c1ccccn1	-21.6%	-9.85%	-15.5%	1.25%	-5.1	-11.7%
NC(Cc1ccccc1)C(=O)Nc1ccccc1 (stereo unspecified)	18.3%	-16%	-7.3%	13.3%	-22.1	10.5%
CC(=O)CC(=O)Nc1ccc(Cc2ccc(Br)cc2)cc1	23.7%	-5.55%	9.55%	18.5%	4.15	18.9%
CC(NC(=O)C(NC(=O)OC(C)(C)C)C(C)C)C(=O)N1CCCC1C(=O)O (stereo not drawn) (Boc-Val-Ala-Pro-OH; configuration not given here)	-38.4%	-52.5%	-41%	-28.7%	-20.6	-38.4%
Cc1ccc(NC(=O)CC/C(CC(=O)C(C)(C)C)=N\Nc2ccc([N+](=O)[O-])cc2[N+](=O)[O-])cc1C	18.6%	-3.55%	-11.7%	4%	7.8	-18.3%
COC(=O)N/N=C(/Cc1occc(=O)c1O)C(=O)Nc1ccc([N+](=O)[O-])cc1[N+](=O)[O-]	-11.1%	-12.9%	-26.4%	3.3%	5.25	8.1%
COC(=O)CCC(=O)c1ccc(OC)cc1	4.7%	-6.5%	3.35%	-0.95%	10.2	2.45%
CC1CC(=O)Nc2ccccc2N1C(=O)C1CC1 (stereo unspecified)	-8.15%	-33.4%	-2.75%	2.7%	-11.6	-1.85%
Cc1cc(C)c2c(=O)cc(-c3cccc(Cl)c3)[nH]c2n1	15.6%	-12.4%	-25%	-23.8%	-50.7	-65.7%

SMILES	growth inhibition [1]	growth inhibition [2]	growth inhibition [3]	growth inhibition [4]	growth inhibition [5] [%]	growth inhibition [6]
C=CCN=C(N)SCCN(CCSC(N)=NCC=C)C(N)=O	36.1%	10.7%	36.2%	34.2%	4.05	13.1%
O=C(O)CC1SC2(C(=O)N(Cc3ccccc3)c3ccccc32)N(c2ccccc2)C1=O (stereo unspecified)	45.4%	29.8%	32.5%	-8.55%	8.55	53%
CCOc1c(N2CCOCC2)c(=O)c1=O	11.6%	-19.4%	5.7%	6.65%	30.9	5.95%
CCCCC(CCCC)(C(=O)NC)c1ccccc1	3.85%	6.65%	-4.5%	-14.2%	17.1	-23.5%
N/C(=N\OC(=O)NC(Cl)=C(Cl)Cl)c1ccc(Cl)cc1	-18.9%	-34.4%	7.4%	16.7%	-13.9	-7.95%
Cc1ccc2c(c1)NC(c1ccc(C(=O)O)cc1)c1cccn1-2 (stereo unspecified)	29.7%	8.95%	0.45%	7.7%	19.3	23.2%
NC(=O)CCn1ccc2ccccc21	0.5%	-5.8%	0%	-1.25%	5	-0.85%
COc1ccc(NC(=O)Nc2cc(Cl)ccc2C)c(Cl)c1	0.7%	36%	29.8%	-3.35%	30.4	29.9%
COc1ccc(CSc2n[nH]c(=O)[nH]c2=S)cc1	14.8%	-4.45%	-10.4%	-12.1%	4.7	38.4%
Cc1nnc2n1N=C(c1ccccc1)C(c1ccccc1)S2 (stereo unspecified)	31.8%	29.9%	33.5%	25.9%	57.4	40.3%
CC(=O)Nc1ccc(/C=N/Nc2c3ccccc3nc3ccccc23)cc1	-3.3%	13.8%	0.3%	-4.4%	6.75	0.4%
Cc1ccc(S(=O)(=O)N2CCN(C=S)CC2)cc1	22.4%	-30.8%	14.2%	3.9%	23.2	26.9%
COc1ccc(C(=O)c2ccc(Cl)cc2)c(O)c1OC	-5.85%	-6.55%	-1.7%	3.9%	19.4	-9.4%
CC1(C)COC(C2(C)C(=O)C=C(c3ccccc3)c3ccccc32)=N1 (stereo unspecified)	25.3%	-11.8%	29.8%	12.8%	3.9	11.8%
O=C1CS/C1=C/c1ccccc1	11.4%	-2.95%	-15.2%	-68.7%	-7.85	-5.15%
CC(C)=CCC(C)c1ccncc1 (stereo unspecified)	1.9%	-9.15%	9.45%	-9.05%	15	7.4%
COC(=O)c1cc(C(=O)OC)c(CC(=O)C(=O)Nc2ccc(Cl)c(C(F)(F)F)c2)nc1CC(=O)C(=O)Nc1ccc(Cl)c(C(F)(F)F)c1	-25.2%	-30.2%	-30.9%	10.5%	12.2	-17.9%
O=C1c2c(/C=C/c3ccc(Cl)c(Cl)c3)nc3ccccc3c2C(=O)N1CCN1CCCCC1	89.3% (active)	50.6%	83.2% (active)	17.9%	18.4	79.3% (active)
CCCCCC(C#N)CCC(C)=O (stereo unspecified)	-6.7%	-9.15%	-9.3%	-6.2%	-0.95	-10%
COC(=O)C1=C(C(=O)OC)N(C(C)C)[C@H]2C(C(=O)OC)=C(C(=O)OC)N(C(C)C)[C@@H]12	0.2%	-9.75%	-19.4%	5.75%	-34.8	13.3%
